# Assay outcomes: PubChem BioAssay, Broad Institute
# AF4-AF9 inh: MLL-AF4/AF9 protein interaction inhibition. P42568. AlphaScreen, biotin-AF4 peptide binding to FLAG-AF9. inhibition, % at 10 µM. 350,000 tested, 0.47% active;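 active = every replicate reaching a set inhibition limit, whatever the replicate mean, cut at about 25% in these data; inconclusive = mean inhibition reaches that limit but some replicates miss it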;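 note: 0% = plate neutral control median and 100% = total signal loss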
# Target sequence (P42568 whole entry, looked up): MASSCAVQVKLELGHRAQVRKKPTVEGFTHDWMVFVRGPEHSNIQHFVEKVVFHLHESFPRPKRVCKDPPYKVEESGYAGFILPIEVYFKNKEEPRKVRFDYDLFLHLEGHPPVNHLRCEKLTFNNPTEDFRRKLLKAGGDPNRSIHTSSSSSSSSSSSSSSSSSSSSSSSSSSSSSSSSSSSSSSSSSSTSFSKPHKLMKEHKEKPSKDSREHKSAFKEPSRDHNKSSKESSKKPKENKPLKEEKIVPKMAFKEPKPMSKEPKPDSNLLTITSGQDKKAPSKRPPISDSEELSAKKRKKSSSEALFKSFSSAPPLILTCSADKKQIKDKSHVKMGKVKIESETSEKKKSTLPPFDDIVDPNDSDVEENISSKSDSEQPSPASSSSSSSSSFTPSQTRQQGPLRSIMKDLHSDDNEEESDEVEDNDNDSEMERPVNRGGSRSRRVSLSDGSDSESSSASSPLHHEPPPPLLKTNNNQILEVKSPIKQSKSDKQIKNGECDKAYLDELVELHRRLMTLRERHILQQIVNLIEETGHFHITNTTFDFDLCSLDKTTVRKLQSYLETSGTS
# MITF act: activators of MITF-driven TRPM1 promoter activity in SK-MEL-5 cells | SK-MEL-5 TRPM1-promoter luciferase, 24 h; % of positive control, neutral wells = 0 | activation, % at 12.5 µM | 300,000 tested, 0.75% active;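 active = mean activation of at least 80% with every replicate also reaching 80%; inconclusive = mean reaches 80% but some replicate falls short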;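 note: 0% = neutral control wells and 100% = parthenolide positive control wells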
# esBAF inh: inhibitors of esBAF chromatin remodeling in mouse ES cells. Bmi1-luciferase knock-in reporter, 24 h; 100% = twice the neutral-well signal. reporter increase, % at 12.5 µM. 350,000 tested, 2% active; in the data active = activation above about 40%; inconclusive = no clear call, values can overlap the other calls;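 note: 0% = median of the plate's neutral control wells and 100% = double that signal; a rise in the Bmi1 reporter signal indicates esBAF inhibition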
# Wnt act: activates Wnt/beta-catenin signaling in a reporter cell assay; activation, % at 9.35 µM; 300,000 tested, 1.2% active; activator, plate reader; in the data active = activation above about 30%, passing the limit was not always enough; inconclusive = no clear call, values can overlap the other calls;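 note: 0% = neutral control wells and 100% = positive control wells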
# rRNA inh HTS: inhibitors of bacterial rRNA selective over humanized ribosomes. 350,000 tested, 1.6% active. GFP signal change (wild-type ribosome), % (no concentration beside the values). E. coli WT GFP vs humanized-ribosome RFP mutants, fluorescence, 24 h; hits give low values; DMSO median 0, no signal -100;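 active = significant combined selectivity score with lowered wild-type GFP, culture density cut under 30%, mutant RFP and density less affected; inactive = any of these conditions unmet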
# Active calls of the source: *; ? = inconclusive; . = not tested or not shown. In the library only some 3.7% were active in any assay of this set; here they are far more common.
SMILES,AF4-AF9 inh,MITF act,esBAF inh,Wnt act,rRNA inh HTS
Cc1ccc(NC(=O)c2cccnc2)cc1S(=O)(=O)N(C)C,-2.2,5.5,.,-0.2,20.9
Cc1ccccc1Nc1c(-c2ccc(N3CCOCC3)cc2)nc2ncccn12,-9.0,8.0,53.3*,7.6,-6.7
CSc1ccccc1OCc1cc(C(=O)N2CCN(c3ccccc3)CC2C)no1 (stereo not given),-1.3,44.5,53.9*,16.8,3.5
CCOC(=O)c1ccc(N=c2scc(C)n2CC)cc1,26.1*,52.2,57.7*,?,-7.2
COc1ccc2oc(C(=O)NCC(c3ccco3)N(C)C)c(C)c2c1 (stereo not given),34.6*,35.9,34.9,14.2,3.6
O=C(CSC1=NS(=O)(=O)c2cc(F)ccc2N1)Nc1cccc(F)c1,-3.7,-2.2,0.7,-0.4,-0.1
CN(C(=S)NCCN1CCOCC1)C(c1ccccc1)c1ccccc1,2.7,-4.7,.,41.8*,-5.2
CC1CCC(NC(=O)c2cccn2C)CC1 (stereo not given),-1.9,76.6,7.6,42.1*,5.8
CCOC(=O)C1(Cc2cccc(OC)c2)CCN(Cc2cccc3cnccc23)CC1,-10.8,-8.1,.,0.1,-7.4
c1ccc(Oc2ccc3ccccc3n2)cc1,-2.1,40.1,.,16.6,9.7
C[C@H]1CCCCO[C@@H](CN(C)CC2CCCCC2)[C@@H](C)CN([C@@H](C)CO)C(=O)c2cc(NC(=O)Nc3cccc4ccccc34)ccc2O1,4.9,.,-9.8,.,-3.0
Cc1nn(-c2ccccc2)cc1C(=S)Nc1ccccc1,-0.1,26.6,48.7*,-3.2,-0.2
O=C(CCSCCC(=O)NN=Cc1ccccc1O)NN=Cc1ccccc1O,-1.8,1.3,33.0,-1.5,5.5
CC(=O)c1cc2c(=O)c3cc(C)ccc3oc2nc1C,.,55.5,60.0*,.,.
COc1cccc(NC(=S)Nc2cccc3ccccc23)c1,-1.2,14.8,55.4*,12.5,-0.1
C[C@]12c3[nH]c4ccc(Cl)cc4c3CCN1C(=O)[C@@H](CC(=O)NCc1ccco1)C[C@@H]2C(=O)N1CCOCC1,4.0,12.0,-4.9,-3.2,-23.4*
Cc1ccc(-n2ncc3c(NCc4cccnc4)ncnc32)cc1C,0.8,69.4,74.5*,12.7,-7.6
Cc1noc(C)c1S(=O)(=O)Nc1ccc2c(c1)C(=O)N([C@@H](C)CO)C[C@H](C)[C@H](CN(C)Cc1ccc(-c3ccccc3)cc1)O2,11.0,.,3.4,.,1.2
Cn1cnc2cc(NCc3ccccc3Cl)ccc21,-0.2,?,51.0*,13.9,2.6
COc1ccccc1OCc1ccc(C(=O)NCc2cccnc2)o1,.,6.7,-10.1,-5.2,.
CC=Cc1ccc2n(c1=O)C[C@@H]1[C@@H](CO)[C@H](C(=O)NC3CCC3)N(CCC(F)(F)F)[C@H]21 (mixture of isomers),-14.2,.,.,.,-3.7
CC1=CC(C)(C)N=C(Nc2ccc(C)cc2)S1,.,73.1,46.0*,26.9,.
CCC(CO)Oc1cc(NCc2cccc(Cl)c2)c2ncn(C(C)C)c2c1 (stereo not given),.,-25.0,-9.2,.,-22.0*
O=C(C[C@H]1CC[C@@H]2[C@H](COC[C@H](O)CN2Cc2ccc(Oc3ccccc3)cc2)O1)N1CCCCC1,3.6,.,-4.9,.,-36.5
COc1ccc(-c2nc(CS(=O)CC(=O)NCCN3CCCCCC3)c(C)o2)cc1OC (stereo not given),4.9,5.0,0.1,2.7,5.2
SMILES,AF4-AF9 inh,MITF act,esBAF inh,Wnt act,rRNA inh HTS
Cc1ccc2c(c1)COc1c3ccc(C(=O)N[C@@H](C)CO)cc3nn1-2,-5.0,77.5,62.0*,18.1,1.5
S=C(Nc1ccc(Cl)cc1)NC1CC2CCCC(C1)N2C1CCCC1 (stereo not given),.,7.1,1.4,.,.
O=C1C(=Cc2ccncc2)CCCc2ccccc21,6.3,.,-0.3,1.6,-24.2
O=C(c1ccc2oc(CCCc3ccccc3)nc2c1)N1CCCCC1CO (stereo not given),0.6,66.7,.,17.7,-5.4
C/C(=N/NC(=O)c1ccc(-c2ccccc2)cc1)c1cccc(O)c1,-2.7,1.2,-2.7,3.2,-25.6*
O=C(CN1C(=O)NC(c2ccccc2)(c2ccccc2)C1=O)NCc1cccs1,-0.6,-0.5,13.7,-3.1,-35.6*
O=c1[nH]c(-c2ccccc2)cnc1-c1ccccc1,-0.9,.,.,37.3*,14.7
CCCC#Cc1cnc2c(c1)C(=O)N([C@H](C)CO)C[C@@H](C)[C@H](CN(C)C(=O)C1CCCCC1)O2,.,.,-3.4,.,0.2
O=C(CCC(=O)Nc1ccc(Cl)cc1)N/N=C/c1ccc2c(c1)OCO2,-0.2,12.6,-3.2,-0.1,10.1
Cc1ccccc1NC(=O)NNC(=O)c1ccc2ccccc2c1,0.7,3.7,-9.7,0.5,-3.6
COc1cc(OC)cc(-c2cc3nc4c(c(N5CCN(c6cnccn6)CC5)n3n2)CCCC4)c1,-9.2,.,.,13.9,2.7
COc1ccc2nc(N3CCCC3)c(C#N)cc2c1,.,63.4,21.1,?,.
O=C(CNc1cccc2ccccc12)N/N=C/c1cccc(Oc2ccccc2)c1,9.8,51.3,.,.,-5.7
Cc1ccc(SCC(=O)NCCCc2ccccc2)cc1,1.9,-3.7,-0.5,-0.2,-9.2
Cc1nc(C)c(-c2csc(Nc3cccc(O)c3)n2)s1,7.6,41.6,.,84.5*,-31.5
C[C@@H]1CN([C@H](C)CO)C(=O)c2cc(NS(C)(=O)=O)ccc2O[C@H]1CN(C)C,-7.3,.,7.7,.,1.1
CN(CC(=O)NC(=O)NCc1ccccc1)Cc1cccc(Cl)c1Cl,0.6,12.5,.,0.6,-37.6*
Cc1cc(C)n2c(Nc3ccc4c(c3)OCCO4)c(C(C)C)nc2n1,5.1,.,.,11.9,1.1
COc1ccc([C@@H]2CC(=O)c3c(O)cc(O[C@@H]4OC(CO[C@@H]5OC(C)[C@H](O)[C@H](O)C5O)[C@@H](O)[C@@H](O)C4O)cc3O2)cc1O (stereo not given in full),-14.6,-3.5,-0.9,4.5,.
CCOC(=O)C1=CN(C)CCC1=O,-4.3,2.3,-5.0,-2.8,19.5
O=C(N/N=C/c1ccc2nccnc2c1)c1ccncc1,-1.5,.,.,1.8,9.4
C=CCN(CC=C)CCCOc1ccc(C)cc1OC,2.5,-10.3,.,-0.6,10.2
O=C(Nc1cc([N+](=O)[O-])ccc1F)c1cccs1,.,-7.0,.,.,.
CC1(C(=O)N2CC3(CC(c4cccc([N+](=O)[O-])c4)=NO3)C[C@H]2C(=O)NCC(N)=O)CC1 (stereo not given in full),0.9,3.3,9.0,-3.6,4.9
Cc1ccc(NCC(=O)N/N=C/c2cc3ccccc3nc2Cl)cc1,.,.,61.1*,.,.
SMILES,AF4-AF9 inh,MITF act,esBAF inh,Wnt act,rRNA inh HTS
C=CCNC(=O)c1cc(Cl)cc(Cl)c1,0.2,4.3,.,-1.0,-1.0
NNC(=O)C(Cc1cnc[nH]1)NC(=O)OCc1ccccc1 (stereo not given),-4.3,-0.1,-3.7,1.3,6.0
COc1ccc2c3c(n(C)c2c1)[C@@H](CO)NCC31CN(Cc2ccc(Cl)cc2)C1,45.2*,.,.,.,-1.3
O=C(CCc1ccccc1Cl)Nc1cc2c(cc1C(=O)O)OCCCO2,-4.4,-8.3,-0.8,0.2,5.9
O=[N+]([O-])c1ccc(NN=Cc2ccco2)nc1,1.7,70.1,91.2*,1.8,9.9
Cc1ccc(-c2cc(C(=O)N3CCN(c4ccc(O)cc4)CC3)c3ccccc3n2)cc1,10.6,39.8,24.7,-2.0,-9.1
Cc1ccccc1Nc1c(-c2ccccn2)nc2c(C)cccn12,34.2*,12.1,-0.6,2.7,-56.1
Cc1ccc(NC(=O)N2CCC(c3ccccc3)C2)cc1C (stereo not given),-1.3,127.7*,4.3,56.3*,-12.4
